In the antibiotic and cytotoxicity screens of Wong et al. (2023):
Among all 39,000 compounds or so, about 1,500 (3.8%) were called active. Only a selection was taken, and actives are over-represented in it overall.

test system: HSkMC (human skeletal muscle cells); assay: cytotoxicity call (relative viability < 0.9); conditions: 10 µM

SMILES | cytotoxicity call
O=C(C[C@@H]1C[C@@H]2c3cc(NC(=O)Nc4ccc(C(F)(F)F)cc4)ccc3O[C@@H]2[C@@H](CO)O1)NCCc1ccccc1 | inactive
C[C@@H]1CN([C@H](C)CO)C(=O)Cc2cc(NC(=O)CCN3CCOCC3)ccc2O[C@H]1CN(C)S(=O)(=O)c1ccc(Cl)cc1 | inactive
C[C@@H]1CN([C@H](C)CO)S(=O)(=O)c2ccc(-c3cccnc3)cc2O[C@H]1CN(C)C(=O)NC1CCCC1 | inactive
COc1ccc(NC(=O)Nc2ccc3c(c2)C(=O)N([C@H](C)CO)C[C@H](C)[C@H](CN(C)Cc2ccc(Cl)c(Cl)c2)OCCCC[C@H](C)O3)cc1 | active
C[C@H](CO)N1C[C@H](C)[C@@H](CN(C)C(=O)c2ccc3c(c2)OCO3)Oc2cc(-c3cncnc3)ccc2S1(=O)=O | inactive
CO[C@H]1CN(C)C(=O)c2cc(NC(=O)NC(C)C)ccc2OC[C@H](C)N(Cc2ccc(-c3ccccn3)cc2)C[C@@H]1C | inactive
Cc1ccc2c(Cl)cc(Cl)c(O)c2n1 | inactive
C[C@@H]1CN([C@@H](C)CO)C(=O)Cc2cc(NC(=O)Nc3ccccc3)ccc2O[C@@H]1CN(C)Cc1ccc(C(F)(F)F)cc1 | active
C[C@@H]1CN([C@H](C)CO)C(=O)c2cc(NC(=O)Nc3cccc4ccccc34)ccc2O[C@H]1CN(C)Cc1ccc(-c2ccccc2)cc1 | inactive
CCNC(=O)[C@@H]1CCCN1C(=O)[C@H](CCCNC(=N)N)NC(=O)[C@H](CC(C)C)NC(=O)[C@@H](CC(C)C)NC(=O)[C@H](Cc1ccc(O)cc1)NC(=O)[C@H](CO)NC(=O)[C@H](Cc1c[nH]c2ccccc12)NC(=O)[C@H](Cc1cnc[nH]1)NC(=O)[C@@H]1CCC(=O)N1 | inactive
C[C@@H]1CN([C@@H](C)CO)C(=O)c2cc(NC(=O)Nc3ccc4c(c3)OCO4)ccc2O[C@@H](C)CCCCO[C@@H]1CN(C)S(=O)(=O)c1cccs1 | inactive
COc1ccc(NC(=O)Nc2cccc3c2O[C@@H](CN(C)Cc2ccc(Oc4ccccc4)cc2)[C@@H](C)CN([C@@H](C)CO)C3=O)cc1 | inactive
C[C@H](CO)N1C[C@H](C)[C@@H](CN(C)C(=O)Nc2ccc(C(F)(F)F)cc2)Oc2ccc(NC(=O)Cc3ccccc3)cc2CC1=O | inactive
Cc1ccc(C(=O)Nc2cccc(C(F)(F)F)c2)cc1Nc1nc(-c2cccnc2)nc2c1cnn2C | inactive
COc1ccc2c3c(n(c2c1)C)[C@@H](CO)N(C[C@]13CN(Cc2cccc(c2)F)C1)C(=O)C1CCOCC1 | active
C[C@@H]1CN([C@@H](C)CO)C(=O)c2cc(NC(=O)Nc3ccc(C(F)(F)F)cc3)ccc2O[C@@H](C)CCCCO[C@H]1CN(C)CC1CCCCC1 | inactive
COc1ccc(S(=O)(=O)Nc2ccc3c(c2)C(=O)N([C@@H](C)CO)C[C@@H](C)[C@H](CN(C)Cc2ccc(C(F)(F)F)cc2)OCCCC[C@@H](C)O3)cc1 | active
CCOC(=O)c1ccc(O)cc1 | inactive
C[C@H]1CN([C@@H](C)CO)C(=O)Cc2cc(NC(=O)Nc3ccc4c(c3)OCO4)ccc2O[C@@H]1CN(C)Cc1ccc(Oc2ccccc2)cc1 | inactive
O=C(/C=C/c1cccc(-c2cn(-c3cccc(C(=O)N4CCC5(CC4)C(=O)NCN5c4ccccc4)c3)nn2)c1)NO | inactive
C[C@@H]1CN([C@H](C)CO)C(=O)Cc2cc(NS(=O)(=O)c3ccc(F)cc3)ccc2O[C@@H]1CN(C)Cc1ccc(Oc2ccccc2)cc1 | active
CN[C@@H]1[C@@H](C)O[C@@H](O[C@H]2[C@H](C)O[C@@H](O[C@@H]3/C(C)=C/C[C@@H]4C[C@@H](C[C@]5(C=C[C@H](C)[C@@H](C(C)C)O5)O4)OC(=O)[C@@H]4C=C(C)[C@@H](O)[C@H]5OC/C(=C\C=C\[C@@H]3C)[C@]54O)C[C@@H]2OC)C[C@H]1OC | active
COc1ccc2c3c([nH]c2c1)[C@@H](CO)N(C[C@]13CCN(CC1)S(=O)(=O)c1cn(cn1)C)C(=O)Nc1ccc(cc1)F | inactive
C[C@H]1CN([C@@H](C)CO)C(=O)c2cc(NC(=O)Cc3ccccc3)ccc2O[C@@H]1CN(C)S(=O)(=O)c1ccccc1 | inactive
Cc1noc(C)c1NC(=O)N(C)C[C@H]1Oc2ccc(NC(=O)CCN3CCOCC3)cc2CC(=O)N([C@H](C)CO)C[C@@H]1C | inactive

SMILES | cytotoxicity call
C[C@@H]1CN([C@@H](C)CO)C(=O)Cc2cc(NC(=O)Nc3cccc4ccccc34)ccc2O[C@@H]1CN(C)Cc1ccc2c(c1)OCO2 | inactive
C[C@@H]1CN([C@@H](C)CO)C(=O)Cc2cc(NS(=O)(=O)c3ccccc3)ccc2O[C@@H]1CN(C)Cc1ccc(C(=O)O)cc1 | inactive
C[C@H](CO)N1C[C@H](C)[C@H](CN(C)Cc2ccc(-c3ccccc3)cc2)Oc2ccc(NC(=O)Nc3cccc4ccccc34)cc2C1=O | active
CC(C)NC(=O)Nc1ccc2c(c1)CC(=O)N([C@@H](C)CO)C[C@H](C)[C@H](CN(C)Cc1ccc(-c3ccccc3)cc1)O2 | inactive
O=C(NCC[C@@H]1CC[C@H](NS(=O)(=O)c2cccc(F)c2)[C@H](CO)O1)C1CC1 | inactive
C[C@@H]1CN([C@H](C)CO)C(=O)c2cc(NC(=O)Nc3ccc(C(F)(F)F)cc3)ccc2O[C@@H](C)CCCCO[C@H]1CN(C)S(=O)(=O)c1ccc(Cl)cc1 | inactive
C[C@@H]1CN([C@@H](C)CO)C(=O)Cc2cc(NC(=O)Nc3ccc4c(c3)OCO4)ccc2O[C@H]1CN(C)Cc1ccc(-c2ccccc2)cc1 | inactive
C[C@@H]1CN([C@H](C)CO)C(=O)c2cc(NS(=O)(=O)c3ccc(Cl)cc3)ccc2O[C@H]1CN(C)Cc1ccc(C(=O)Nc2ccccc2N)cc1 | inactive
O=C(C[C@@H]1CC[C@@H]2[C@H](COC[C@@H](O)CN2S(=O)(=O)c2ccc(F)cc2)O1)NCc1ccc(Cl)c(Cl)c1 | inactive
COc1ccc(CN(C)C[C@@H]2OCCCC[C@H](C)Oc3ccc(NS(=O)(=O)c4ccc(F)cc4)cc3C(=O)N([C@@H](C)CO)C[C@@H]2C)cc1 | inactive
C[C@H](CO)N1C[C@H](C)[C@@H](CN(C)C(=O)NC2CCCCC2)Oc2ccc(NC(=O)Nc3ccc(C(F)(F)F)cc3)cc2CC1=O | inactive
C[C@@H]1CN([C@@H](C)CO)C(=O)c2cc(NC(=O)Nc3ccc4c(c3)OCO4)ccc2O[C@H]1CN(C)Cc1ccc(Oc2ccccc2)cc1 | inactive
C[C@@H]1CN([C@@H](C)CO)C(=O)c2cccc(NS(=O)(=O)c3ccc(Cl)cc3)c2O[C@H]1CN(C)Cc1ccc(-c2ccccc2)cc1 | inactive
C[C@@H]1CCCCO[C@H](CN(C)Cc2ccncc2)[C@H](C)CN([C@@H](C)CO)C(=O)c2cc(NC(=O)Nc3ccc(F)cc3)ccc2O1 | inactive
COc1ccc(NC(=O)Nc2ccc3c(c2)CC(=O)N([C@@H](C)CO)C[C@H](C)[C@@H](CN(C)Cc2ccc(Cl)c(Cl)c2)O3)cc1 | inactive
NC(=O)N1CCc2n[nH]c(C(=O)N3CCOCC3)c2C1 | inactive
CC(=O)OC1CC(O)C(C)(C)C2CC(OC(C)=O)C3(C)C(CCC4(C)C(c5ccoc5)OC(=O)C5OC543)C12C (centres undefined) | inactive
COc1ccc2c3c(n(c2c1)C)[C@@H](CO)N(C[C@]13CCN(CC1)S(=O)(=O)C)C(=O)CN(C)C | inactive
Cc1noc(C)c1S(=O)(=O)Nc1ccc2c(c1)CC(=O)N([C@@H](C)CO)C[C@H](C)[C@H](CN(C)Cc1ccc(-c3ccccc3)cc1)O2 | inactive
Cc1ccc(S(=O)(=O)Nc2ccc3c(c2)C(=O)N([C@@H](C)CO)C[C@H](C)[C@H](CN(C)Cc2ccc(Oc4ccccc4)cc2)O3)cc1 | inactive
COc1ccc(S(=O)(=O)N(C)C[C@@H]2Oc3ccc(NC(=O)Nc4c(C)noc4C)cc3CC(=O)N([C@@H](C)CO)C[C@H]2C)cc1 | inactive
C[C@@H](Oc1cc(-n2cnc3ccc(CN4CCN(C)CC4)cc32)sc1C(N)=O)c1ccccc1C(F)(F)F | active
C[C@@H]1CN([C@@H](C)CO)C(=O)Cc2cc(NC(=O)Nc3ccc(C(F)(F)F)cc3)ccc2O[C@@H]1CN(C)S(=O)(=O)c1ccc(Cl)cc1 | active
C[C@H]1CN([C@@H](C)CO)C(=O)c2cc(NC(=O)Nc3ccc(C(F)(F)F)cc3)ccc2O[C@@H]1CN(C)C(=O)NC1CCCCC1 | inactive
CC(=O)O[C@H]1C[C@@]2(C)[C@H]3CC=C4[C@@H](C[C@@H](O[C@H]5O[C@@H](CO)[C@@H](O)[C@@H](O)[C@@H]5O)[C@@H](O)C4(C)C)[C@@]3(C)CC[C@@]2(C)[C@@H]1C(C)(O)C(=O)CCC(C)(C)O (some centres undefined) | inactive

SMILES | cytotoxicity call
CC1(C)C(=O)C=CC2(C)C1C=CC1(C)C2CCC2(C)C(c3ccoc3)OC(=O)C3OC312 (centres undefined) | active
C[C@@H]1CCCCO[C@H](CN(C)Cc2ccc(Cl)c(Cl)c2)[C@@H](C)CN([C@H](C)CO)C(=O)c2cc(NC(=O)Nc3ccc(F)cc3)ccc2O1 | inactive
Cc1cc(C(=O)Nc2cccc3c2O[C@H](CN(C)C(=O)Nc2c(C)noc2C)[C@H](C)CN([C@@H](C)CO)C3=O)n(C)n1 | inactive
C[C@H](CO)N1C[C@H](C)[C@@H](CN(C)S(C)(=O)=O)Oc2ccc(NC(=O)Nc3ccccc3)cc2CC1=O | inactive
C[C@@H](NC(=O)N(C)C[C@H]1OCc2ccccc2-c2c(n(C)c3ccccc23)C(=O)N([C@@H](C)CO)C[C@@H]1C)c1ccccc1 | inactive
CN1CCN(C(=O)C[C@@H]2CC[C@@H]3[C@H](COC[C@@H](O)CN3Cc3ccc4c(c3)OCO4)O2)CC1 | inactive
C[C@H]1CN([C@@H](C)CO)C(=O)c2cccc(NC(=O)Nc3ccccc3)c2O[C@@H]1CN(C)Cc1ccc(Cl)c(Cl)c1 | active
Nn1c(-c2ccncc2)nncc1=O | inactive
C[C@@H]1CN([C@@H](C)CO)C(=O)c2cc(NC(=O)Nc3ccccc3)ccc2O[C@H]1CN(C)Cc1ccc(C(F)(F)F)cc1 | active
C[C@@H]1CN([C@@H](C)CO)C(=O)c2cc(NS(=O)(=O)c3ccccc3)ccc2O[C@@H](C)CCCCO[C@@H]1CN(C)C(=O)Nc1ccc(C(F)(F)F)cc1 | active
CC1(C)CCC(c2ccc(Cl)cc2)=C(CN2CCN(c3ccc(C(=O)NS(=O)(=O)c4ccc(N[C@@H](CCN5CCOCC5)CSc5ccccc5)c(S(=O)(=O)C(F)(F)F)c4)cc3)CC2)C1 | active
Cc1ccc(S(=O)(=O)N2C[C@H](O)COC[C@@H]3O[C@H](CC(=O)NCCN4CCCCC4)CC[C@H]32)cc1 | inactive
CCCNC(=O)N[C@H]1CC[C@@H](CC(=O)N2CCN(C)CC2)O[C@@H]1CO | inactive
Cc1ncc[nH]1 | inactive
C[C@H](CO)N1C[C@H](C)[C@@H](CN(C)Cc2ccncc2)OCCCC[C@H](C)Oc2ccc(NC(=O)CCC(F)(F)F)cc2C1=O | inactive
C[C@H](CO)N1C[C@H](C)[C@H](CN(C)C(=O)Nc2ccc(F)cc2)Oc2ccc(NC(=O)C3CC3)cc2CC1=O | inactive
C[C@H]1CN([C@@H](C)CO)C(=O)c2cccc(NC(=O)Nc3ccc(C(F)(F)F)cc3)c2O[C@H]1CN(C)Cc1ccc(-c2ccccc2)cc1 | inactive
Cc1ccc(S(=O)(=O)N(C)C[C@H]2Oc3ccc(NC(=O)Nc4ccc(C(F)(F)F)cc4)cc3CC(=O)N([C@@H](C)CO)C[C@H]2C)cc1 | active
CO[C@H]1C[C@@H](O[C@@H]2/C(C)=C/C[C@@H]3C[C@@H](C[C@]4(CC[C@H](C)[C@@H](C5CCCCC5)O4)O3)OC(=O)[C@@H]3C=C(C)/C(=N/O)[C@H]4OC/C(=C\C=C\[C@@H]2C)[C@]43O)O[C@@H](C)[C@@H]1O | inactive
COc1cc2nc(N3CCN(C(=O)C4CCCO4)CC3)nc(N)c2cc1OC.Cl (centres undefined) | inactive
Cc1noc(C)c1NC(=O)Nc1ccc2c(c1)CC(=O)N([C@@H](C)CO)C[C@H](C)[C@H](CN(C)S(=O)(=O)c1c(C)noc1C)O2 | inactive
O=C(CCCCCNC(=O)OCCCOc1ccc(C2=N[C@]3(Cc4ccccc4)C(=O)N(Cc4ccccc4)Cc4ccccc4[C@@H]3O2)cc1)NO | inactive
O=C(NC1CCN(CCCCC2(C(=O)NCC(F)(F)F)c3ccccc3-c3ccccc32)CC1)c1ccccc1-c1ccc(C(F)(F)F)cc1 | active
C[C@H]1CN([C@@H](C)CO)C(=O)c2ccccc2-c2ccccc2CO[C@H]1CN(C)Cc1ccccc1C(F)(F)F | inactive
